PubChem BioAssay (NCATS)
Records with an inconclusive call do not appear. Entries that show only a call come without a potency. The source made the active and inactive calls. The call rests on the fitted dose curve; in most records, active means well fitted curve in the direction sought with a large enough effect; inconclusive means small, poorly fitted or top-dose-only effect, or another doubt; inactive means no such curve, though single readings can be large; an effect the other way counts as inactive or inconclusive.

Target: Luciferin 4-monooxygenase (Photinus pyralis) (UniProt P08659)
Sequence (P08659 whole entry, looked up): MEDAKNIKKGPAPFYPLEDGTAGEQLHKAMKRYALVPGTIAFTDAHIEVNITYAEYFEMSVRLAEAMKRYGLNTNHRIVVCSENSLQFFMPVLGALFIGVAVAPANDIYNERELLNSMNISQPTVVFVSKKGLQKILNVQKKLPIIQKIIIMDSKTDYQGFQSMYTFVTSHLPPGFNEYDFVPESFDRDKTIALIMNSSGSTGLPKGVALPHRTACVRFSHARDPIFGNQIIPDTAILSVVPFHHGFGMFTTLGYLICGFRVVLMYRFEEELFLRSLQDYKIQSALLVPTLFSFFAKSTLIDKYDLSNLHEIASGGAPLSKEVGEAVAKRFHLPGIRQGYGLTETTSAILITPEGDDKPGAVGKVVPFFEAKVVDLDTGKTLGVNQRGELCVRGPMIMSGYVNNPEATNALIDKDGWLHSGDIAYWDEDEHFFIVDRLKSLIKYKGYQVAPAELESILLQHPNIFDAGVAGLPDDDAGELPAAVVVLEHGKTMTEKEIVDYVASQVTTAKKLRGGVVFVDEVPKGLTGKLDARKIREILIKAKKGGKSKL
Assay: Biochemical firefly luciferase enzyme assay for NPC (AID 624030)
Conditions: purified P. pyralis luciferase, luminescence, 5 min; series mostly up to 58.6 µM
Summary of the method: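 Purified P. pyralis luciferase at 10 nM in 50 mM Tris Acetate (final), luminescence read within 5 minutes of enzyme addition to compounds. Activity normalised to PTC124 versus DMSO; concentration-response curves classed by r2, magnitude and activity.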
Further: nearly all actives have a fitted effect of over 70% in size.
Potency means the concentration at half of the fitted maximal effect.

Structure (SMILES) | Potency
C[C@]12CCC(=O)C=C1CC[C@@H]1[C@@H]2[C@@H](O)C[C@@]2(C)[C@H]1CC[C@]2(O)C(=O)COP(=O)(O)O | inactive
C[C@]12O[C@H](C[C@]1(O)CO)n1c3ccccc3c3c4c(c5c6ccccc6n2c5c31)CNC4=O | inactive
COC(=O)CCC(=O)CN | inactive
CCCCCCOc1ccc(C(=N)N(CCCC)CCCC)c2ccccc12 | inactive
O=C1C(=O)c2ncccc2-c2cccnc21 | inactive
COc1cc(-c2ccc(-[n+]3nc(-c4ccccc4)nn3-c3ccc([N+](=O)[O-])cc3)c(OC)c2)ccc1-[n+]1nc(-c2ccccc2)nn1-c1ccc([N+](=O)[O-])cc1 | inactive
CCOc1ccc(N=Nc2ccc(N)cc2N)cc1 | 0.203 µM (active)
Cc1cn([C@H]2C[C@H](O)[C@@H](CO)O2)c(=O)[nH]c1=O | inactive

System: not listed separately
Assay: S16 Schwann cell viability assay (CellTiter-Glo assay) (AID 624031)
Conditions: S16 rat Schwann cells viability, 24 h; series mostly up to 57.5 µM
Summary of the method: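 Concentration-effect curves come from CellTiter-Glo luminescence of S16 rat Schwann cells after 24 h compound exposure. Each reading was normalized to DMSO wells (0%) and wells without cells, and curves were ranked by r2 and response magnitude.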

Structure (SMILES) | Potency
C[C@]12CCC(=O)C=C1CC[C@@H]1[C@@H]2[C@@H](O)C[C@@]2(C)[C@H]1CC[C@]2(O)C(=O)COP(=O)(O)O | inactive
C[C@]12O[C@H](C[C@]1(O)CO)n1c3ccccc3c3c4c(c5c6ccccc6n2c5c31)CNC4=O | 10.2 µM (active)
COC(=O)CCC(=O)CN | inactive
CCCCCCOc1ccc(C(=N)N(CCCC)CCCC)c2ccccc12 | 16.1 µM (active)
Cc1cn([C@H]2C[C@H](O)[C@@H](CO)O2)c(=O)[nH]c1=O | inactive
